Most compounds without a hit are left out; they make up all but 4.7% or so of the library.
ATXN viability: Viability Counterscreen for Primary qHTS for Inhibitors of ATXN expression. S2 cells (HEK-293 line with an ATXN2-luciferase reporter) viability, CellTiter-Fluor protease fluorescence, 24 h. Potency, µM (highest dose often 56.7 µM), hits mostly cytotoxic. 400,000 tested, 0.49% active; further: potency means the concentration at half of the fitted maximal effect; nearly all actives have a fitted effect of over 40% in size
HepG2 tox: qHTS for Inhibitors of TGF-b: Cytotox Counterscreen. 410,000 tested, 0.76% active. HepG2 CAGA-GFP viability, ATP luminescence, 18 h. AID 588856, 2011. Potency, µM (titrated, usually from 46.1 µM), for inactives: at the highest dose activity change, negative = cytotoxicity, most hits filed as cytotoxic; further: potency means the concentration at half of the fitted maximal effect
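CellTiter-Glo luminescence gave cytotoxicity after 18 hours at 37 degrees C. The cells were HepG2 CAGA-GFP in 1% FBS DMEM, stimulated with 500 pg/mL TGF-beta after compound addition. %Activity was normalised to no-cell wells (complete cell-killing) and DMSO (no toxicity), and curves were fitted and classified.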
ATXN2 expr inh: Primary qHTS for Inhibitors of ATXN expression. HEK-293 ATXN2-luciferase reporter, luminescence, 24 h. Potency, µM (highest dose often 57 µM), for inactives: at the top dose activity change, negative = inhibition, usual class: inhibitors. 360,000 tested, 0.72% active. AID 1745845, 2022; further: potency means the concentration at half of the fitted maximal effect; on the % scale 0 is the no-effect control and ±100 the full control effect; nearly all actives have a fitted effect of over 55% in size
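qHTS (up to 57 uM final) was run with 24 h compound exposure of reporter cells at 37 °C. Each well was multiplexed: SteadyGlo luminescence measured ATXN2-luciferase expression after a fluorogenic Gly-Phe-AFC viability readout (25 uM final).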
DRD3 agonist: qHTS of D3 Dopamine Receptor Agonist: qHTS; D3R DiscoveRx beta-arrestin cells, luminescence, 90 min; 410,000 tested, 0.58% active; max activation, %; in the data active means max activation above about 30%; further: 0% is about no effect
Target sequence (P35462 whole entry, looked up): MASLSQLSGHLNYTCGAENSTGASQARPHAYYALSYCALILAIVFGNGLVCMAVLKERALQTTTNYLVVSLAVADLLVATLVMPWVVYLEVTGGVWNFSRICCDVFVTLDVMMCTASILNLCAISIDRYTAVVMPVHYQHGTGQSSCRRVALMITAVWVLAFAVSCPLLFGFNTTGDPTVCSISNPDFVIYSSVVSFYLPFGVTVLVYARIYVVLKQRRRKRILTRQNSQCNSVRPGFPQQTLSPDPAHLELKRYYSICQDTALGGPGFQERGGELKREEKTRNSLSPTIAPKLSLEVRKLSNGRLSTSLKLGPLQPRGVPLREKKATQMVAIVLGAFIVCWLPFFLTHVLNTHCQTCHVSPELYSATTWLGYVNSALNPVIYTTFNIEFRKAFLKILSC
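Agonist-mode cell screen: cells plated at 1500/well and incubated overnight at 37 °C, then exposed to library compounds for 90 min at 37 °C. Detection reagent was added for 30–60 min at room temperature, and luminescence was read.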
DRD3 antagonist: qHTS of D3 Dopamine Receptor Antagonist: qHTS. D(3) dopamine receptor (Homo sapiens), P35462. D3R cells, DiscoveRx beta-arrestin luminescence, antagonist mode; hits give low values. max response, negative = inhibition, %. 360,000 tested, 2.5% active. AID 652054, 2013; in the data active means max response below about -50%; inconclusive means no clear call, values can overlap the other calls; further: on the % scale 0 is the no-effect control and ±100 the full control effect
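Cells expressing the human receptor were seeded at 1500 cells/well, incubated overnight at 37 degrees C in 5% CO2, then exposed to library compounds with dopamine controls for 90 minutes at 37 degrees C before luminescent detection.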
TGFb inhibitor: qHTS for Inhibitors of TGF-b | HepG2 CAGA-GFP TGF-b/SMAD3 reporter, GFP fluorescence, 18 h; TGF-beta stimulated, 500 pg/mL final | 410,000 tested, 1.2% active | Potency, µM (top dose mostly 46.1 µM), without a hit: at the highest dose activity, negative = inhibition, most hits filed as inhibitors; further: potency means the concentration at half of the fitted maximal effect; on the % scale 0 is the no-effect control and ±100 the full control effect; nearly all actives have a fitted effect of over 65% in size
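HEPG2 CAGA-GFP reporter cells (1000/well, DMEM with 1% FBS) received compounds, then recombinant TGF-beta at 500 pg/mL final for 18 hours at 37 degrees C. Per-cell GFP summed per well was normalised to unstimulated and stimulated DMSO controls before curve fitting.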
An asterisk follows results filed as active; i = inactive; u = inconclusive; x = no result shown; ! = not active in a repeat. Unless noted, the call rests on the fitted dose curve; in most records, active means well fitted curve in the direction sought with a large enough effect; inconclusive means small, poorly fitted or top-dose-only effect, or another doubt; inactive means no such curve, though single readings can be large; an effect the other way counts as inactive or inconclusive.

SMILES	ATXN viability	HepG2 tox	ATXN2 expr inh	DRD3 agonist	DRD3 antagonist	TGFb inhibitor
Cc1noc(C)c1CSc1nc2sc(C)c(C)c2c(=O)n1-c1ccccc1	i	-1%	-3%	2	-9	-13%
O=C1C=C(N(CCO)Cc2ccccc2)c2ccccc2C1=O	x	10µM*	27µM*	-17	u	8.9µM*
COC(=O)C1CCCCN1Cc1nc(N(C)C)c2ccccc2n1 (centres undefined)	i	x	x	x	x	x
O=C(NNC(=O)C(c1ccccc1)c1ccccc1)c1ccccn1	i	-21%	u	-24	-86*	u
O=C1CCC[C@@H]2C[C@@]3(C[C@@H]4CCN1[C@H]24)Nc1cc(Cl)c(Cl)cc1NC3=NCc1ccccc1	x	-32%	0%	-26	u	11µM*
COc1cccc(C2C(C(=O)Nc3ccccc3OC)=C(C)Nc3nc(-c4ccco4)nn32)c1 (centres undefined)	u	-7%	-5%	3	x	-4%
O=C(Nc1nc(-c2nc3ccccc3s2)cs1)c1ccc(S(=O)(=O)N2CCOCC2)cc1	u	-33%	u	51*	48	u
Cc1ncc2c(c1CNC(=O)/C=C/c1cccs1)CCN(C(=O)C1CC(=O)OC13CCCCC3)C2 (centres undefined)	i	x	x	x	x	x
CCN(CC)CCNC(=O)c1ccc(NC(=O)c2cccc(S(=O)(=O)N3c4ccccc4CC3C)c2)cc1 (centres undefined)	u	10µM*	u	-11	-16	u
S=C(NCc1ccc(Cl)cc1)NC1CCN(Cc2ccccc2)CC1	i	-64%	u	-16	-66*	u
Cc1ncc2c(c1CNC(=O)c1cncs1)CCN(C(=O)c1ccc(C(C)(C)C)cc1)C2	i	x	x	x	x	x
CC1(C(=O)Nc2cccc3cccnc23)CCN1Cc1csc2ccccc12 (centres undefined)	20µM*	-48%	0%	-13	0	u
COc1ccccc1-c1cnc(C(O)c2cc(Cl)cc(Cl)c2)[nH]1 (centres undefined)	i	-21%	-7%	0	-12	11µM*
CC(=O)OCC(=O)Nc1cc(C#N)cc(NC(=O)COC(C)=O)c1Cl	i	x	8%	7	x	x
CCOCCOC(=O)/C=C/c1ccc(OC)cc1	i	x	28%	x	x	x
Oc1c(Cl)cc(Cl)cc1/C=N/Nc1ncc(Br)cn1	u	-13%	u	-25	-107*	-15%
O=C(Cn1c(-c2cncs2)nc2ccccc21)NCc1ccccc1	i	4%	-1%	-35	-84*	3%
CCOc1ccc(C(=O)Nc2ccc3nc(SCC(=O)N(C)c4ccccc4)sc3c2)cc1	x	-6%	x	3	x	-31%
Cc1ccc2cc(CNCc3cccc4ccccc34)c(N3CCC(O)CC3)nc2c1	i	x	x	x	x	x
CCCCN1C(=O)c2[nH]nc(-c3ccccc3O)c2C1c1ccc(OCc2ccccc2)cc1 (centres undefined)	x	-70%	x	13	x	3.5µM*
CCCCn1nnc(NC(=S)NC(=O)c2ccc(-c3cccc(Cl)c3Cl)o2)n1	i	-3%	-7%	-23	-71*	-3%
COc1cccc(CNC(=O)c2cc(=O)[nH]c3ccc(S(=O)(=O)N4CCCC4)cc23)c1	i	-5%	5%	1	x	-1%
O=C(/C=C/c1ccccc1)c1ccc2c(c1)OCCCCO2	i	-55%	55%	-8	u	-15%
CCC1C(=O)NCCN1Cc1ccc2c(c1)CN(Cc1ccc(OC)c(OC)c1)CCO2 (centres undefined)	i	x	x	x	x	x
Cc1[nH]c(C)c(S(=O)(=O)Nc2ccc(OC(F)(F)F)cc2)c1C(=O)N1CCCCC1	i	-33%	-4%	-9	-91*	-5%
SMILES	ATXN viability	HepG2 tox	ATXN2 expr inh	DRD3 agonist	DRD3 antagonist	TGFb inhibitor
C#CCN(C[C@@H]1[C@@H](OC(=O)NCc2ccc(OC)c(OC)c2)[C@@H](OC(=O)NCc2ccc(OC)c(OC)c2)Cn2c(=O)n(CCCCCC)c(=O)n21)S(=O)(=O)c1ccc(C)cc1	i	0%	6%	5	14	-9%
COc1cc(-c2nc3nc(C)cc(C)n3c2Nc2ccc(Cl)cc2)ccc1O	x	-40%	x	9	x	13µM*
N#Cc1c(N)[nH]c(=S)c(C#N)c1-c1ccccc1	i	11%	-4%	-19	-3	-1%
CCOC(=O)c1ccccc1NC(=O)CSc1nc2ncccc2[nH]1	x	-1%	x	9	x	-16%
C(=C\c1ccccc1)/CN1CCN(C(c2ccccc2)c2nnnn2-c2ccc3c(c2)OCCO3)CC1 (centres undefined)	u	-24%	-27%	-6	-75*	u
COC(=O)c1c(N)n(CCCN2CCOCC2)c2nc3ccccc3nc12	i	-2%	-9%	5	3	0%
COc1ccc(CNC(=O)c2cc3cccc4c3n2CC(C)S4)cc1OC (centres undefined)	x	-39%	x	5	x	-23%
CCc1nc2c(OCc3ccc(C(F)(F)F)cc3)cccn2c1N(C)C(=O)c1ccc(OC)cc1	u	-40%	u	-12	u	u
CCN1CCN(C(=O)Cn2ncc3c4ccccc4n(Cc4c(C)cc(C)cc4C)c3c2=O)CC1	x	-96%	x	-20	x	16µM*
O=C(CCNC(=O)Cn1ccc2ccccc2c1=O)NCCN1CCN(c2cccc(Cl)c2)CC1	i	-27%	-14%	3	-61*	2%
O=C(Oc1c(-c2ccccc2)c(=O)n2c3c(cccc13)CC2)c1ccco1	i	-8%	-18%	49*	71	-20%
Cc1cc(=O)[nH]c(N=N/C(=N/Nc2ccccc2C)c2ccccc2)n1	u	-9%	2.5µM*	-3	u	-4%
CC(=O)N1CCc2cc(S(=O)(=O)NC(CC(C)C)C(=O)NCCc3ccc(C)cc3)ccc21 (centres undefined)	u	2%	6%	6	x	0%
COc1ccc(N2CC(O)(c3ccc(OC(F)F)cc3)[N+]3=C2CCCC3)cc1 (centres undefined)	i	-25%	-6%	-14	-50*	7%
c1coc(CNc2ncnc3c2[nH]c2ccccc23)c1	x	-53%	x	x	x	-26%
O=C(NCCc1cccnc1)c1cnn(-c2ncc3c(n2)-c2ccccc2CC3)c1C1CC1	i	x	x	x	x	x
Oc1cccc(C=Nc2cccc3ccccc23)c1O	u	-98%	u	0	-75*	u
